# Bioassay records deposited in PubChem BioAssay by National Center for Advancing Translational Sciences (NCATS).
# HT1080 IDH1KD tx = toxicity to HT-1080 IDH1 knockdown cells (counter line) | HT-1080 IDH1 knockdown viability, ATP luminescence, 48 h | Potency, µM (series often up to 46.1 µM), for the others: at the top dose activity, negative = toxicity, hits mostly cytotoxic | 360,000 tested, 2% active | AID 686971;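 also: potency is read from the fitted curve at half-maximal effect; 0% = DMSO wells and -100% = cell-free medium wells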
#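 Assay cells: HT-1080 with IDH1 knockdown, 750 per well, RPMI/5% FBS. Exposure: 48 h at 37 °C following 2 h pre-incubation. Read: CellTiter-Glo luminescence; fitted concentration-response, curve class assigned.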
# TDP1 cell CPT = DT40-hTDP1 cell growth loss with CPT | chicken DT40 Tdp1-/-;hTDP1 cells + 20 nM CPT, ATP luminescence, 48 h | 420,000 tested, 12% active | AID 686979 | Potency, µM (highest dose often 46.2 µM), without a hit: at the top dose activity change, negative = growth inhibition, hits mostly inhibitors; also: potency is read from the fitted curve at half-maximal effect; nearly all actives have a fitted effect of over 55% in size
#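 Chicken DT40 Tdp1-/- cells complemented with human TDP1, 400 cells/well, exposed to compounds plus 20 nM camptothecin for at least 48 h at 37 C; viability read as ATP content by CellTiter-Glo luminescence.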
# IL1B secr inh = blocks inflammasome-driven IL-1 beta release; 360,000 tested, 4.7% active; activity change, % at 57.5 µM; THP-1 LPS/ATP IL-1B secretion, AlphaLISA, 16 h; stronger effect = lower value; in the data active = activity change below about -50%; inconclusive = mostly about -30% to -49%
#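 THP-1 cells pretreated 1 hr with compounds (up to 57.5 uM final), then stimulated with LPS (250 ng/mL final) plus ATP (1.25 mM final); secreted IL-1B measured by AlphaLISA after 16 hr, decreased signal indicating inhibition.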
# ELG1 DNA repair = blocks ELG1-dependent DNA repair in HEK293T cells; 330,000 tested, 2.3% active; HEK293T ELG1-luciferase reporter, luminescence, 16 h; DNA damage induced by 5-fluorouridine; Potency, µM (doses to about 46.1 µM), for inactives: at the highest dose activity change, negative = inhibition, actives largely listed as inhibitors; also: potency is read from the fitted curve at half-maximal effect; nearly all actives have a fitted effect of over 55% in size
#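 Step one: seed 2,000 cells per well. Step two: pin-transfer compound or DMSO alongside 5-fluorouridine. Step three: incubate 16 hr, 37 °C, 5% CO2. Step four: add ONE-Glo, wait 30 min, read luminescence.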
# HT1080NT lethal = kills 2HG-producing HT-1080-NT fibrosarcoma cells; HT-1080-NT fibrosarcoma viability, CellTiter-Glo ATP luminescence, 48 h; AID 686970; 360,000 tested, 1.6% active; Potency, µM (series often up to 46.1 µM), for the others: at the highest dose activity, negative = less viability, actives largely listed as cytotoxic;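 also: NT is the 2HG producing partner of a matched IDH1 knockdown line; potency is read from the fitted curve at half-maximal effect; 0% = DMSO-treated cells and -100% = media-only wells without cells; nearly all actives have a fitted effect of over 55% in size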
#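 HT-1080-NT fibrosarcoma cells (2HG-overproducing), 750 cells/well in RPMI with 5% FBS, dosed after 2 h and incubated 48 h at 37C. CellTiter-Glo luminescence normalized to DMSO and no-cell wells; concentration-response curves fitted and classed.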
# TDP1 cell noCPT = qHTS for Inhibitors of human tyrosyl-DNA phosphodiesterase 1 (TDP1): qHTS in cells in absence of CPT. 420,000 tested, 15% active. DT40 Tdp1-/- hTDP1 cells, no CPT, ATP luminescence, 48 h. Potency, µM (top dose mostly 46.2 µM), for the others: top-dose activity change, negative = growth inhibition, actives largely listed as inhibitors; also: potency is read from the fitted curve at half-maximal effect; nearly all actives have a fitted effect of over 55% in size
#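 Compound effects on proliferation are scored in DT40 Tdp1-/-;hTDP1 cells in the absence of CPT. ATP levels (CellTiter-Glo luminescence) are recorded after a ≥48 hr, 37 °C incubation.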
# * = called active by the depositor; ? = inconclusive; nt = not tested or not shown; ! = not confirmed by another sample; [ ] = remark or other dose. Only some compounds are listed: those with a hit (about 19% of all), similar ones and a draw of the others. Unless noted, calls follow the shape of the dose curve; as a rule, active = well fitted curve in the direction sought with a large enough effect; inconclusive = small, poorly fitted or top-dose-only effect, or another doubt; inactive = no such curve, though single readings can be large; an effect the other way counts as inactive or inconclusive. Unless noted, % is scaled to controls: 0 for no effect and ±100 for the full control effect.
SMILES,HT1080 IDH1KD tx,TDP1 cell CPT,IL1B secr inh,ELG1 DNA repair,HT1080NT lethal,TDP1 cell noCPT
COc1ccccc1N1CCN(C(=O)CCCn2c(=S)[nH]c3ccccc3c2=O)CC1,0%,8.2µM*,-7,nt,6%,5.2µM*
COc1cc(/C=C/c2ccc3cccc(OC)c3n2)c(OC(C)=O)c([N+](=O)[O-])c1,?,12µM*,?,?,?,15µM*
COC(=O)C1=C(c2ccc(F)cc2OCc2ccccc2)C[C@@H]2CC[C@H]1N2C(=O)N1CCC(C)CC1,?,?,-1,-15%,?,?
O=C(O)CN1C(=O)CN=C(c2ccccn2)c2cc(Cl)ccc21,-1%,-2%,39,4%,-8%,-7%
Oc1ccc2[nH]cc(CCCCN3CC=C(c4ccccc4)CC3)c2c1,nt,27µM*,nt,nt,nt,17µM*
COc1cccc(CNCCc2c[nH]c3ccccc23)c1OC,0%,2%,12,-22%,-16%,-15%
ClC1=C(Cl)[C@]2(Cl)[C@@H]3[C@@H]4C[C@@H]([C@H]5O[C@@H]45)[C@@H]3[C@@]1(Cl)C2(Cl)Cl,nt,4%[92.5 µM],nt,nt,nt,-18%[92.5 µM]
CC12CCC3c4ccc(O)c([N+](=O)[O-])c4CCC3C1CCC2=O (configuration not stated),-14%,?,32,nt,-30%,?
C[N+]1([O-])CCC[C@@H]1c1cccnc1 (some centres not stated),nt,3%,nt,nt,nt,-19%
Cc1ccc2c(c1)[C@@H]1CN(C)CC[C@@H]1N2C(=O)Nc1cccc(C(F)(F)F)c1,?,11µM*,-25,9%,13µM*,11µM*
COc1ccc(CNC(=O)Cn2c(=O)nc(-c3ccccc3F)c3cc(Cl)ccc32)cc1,nt,1.5µM*,nt,nt,nt,2.1µM*
CN1CC(CO)=C[C@H]2c3cccc4[nH]cc(c34)C[C@H]21,nt,9%,nt,nt,nt,-1%
CN(C)CCSC1c2ccccc2CSc2ccccc21 (configuration not stated),-5%,?,-2,nt,-15%,?
O=C(Nc1ncccc1O)c1ccc(S(=O)(=O)NCc2ccco2)cc1,-21%,21µM*,68,nt,-2%,23µM*
COCCNC(=O)CN1C(=O)C(C)N=C(c2ccccc2)c2cc(Cl)ccc21 (configuration not stated),-4%,1%,-1,17%,-1%,-12%
C=CCN1CC[C@]23c4c5ccc(O)c4O[C@@H]2C(=O)CC[C@]3(O)[C@H]1C5,nt,-3%,nt,nt,nt,-11%
O=C(NCc1ccc(Cl)cc1)C1CCCN(C(=O)c2cnn(-c3ccc(F)cc3)c2-n2cccc2)C1 (configuration not stated),nt,8.2µM*,nt,nt,nt,5.8µM*
CCOc1ccc(-c2cc(C)[n+](CCN3CCOCC3)c(-c3ccc(OCC)cc3)c2)cc1,?,1.5µM*,nt,16µM*,-9%,1.3µM*
COc1ccc(C(c2nnnn2Cc2ccccc2)N2CCC(n3c(=O)[nH]c4ccccc43)CC2)cc1 (configuration not stated),?,18µM*,-1,nt,?,16µM*
C[n+]1c2ccccc2nc2ccc(NCCO)cc21,-20%,18µM*,-10,8.2µM*,-12%,10µM*
CC(C)c1nn2c(=O)cc(COC(=O)Cc3ccccc3)nc2s1,nt,-8%,nt,nt,nt,-5%
C=C(C)[C@H]1CN[C@H](C(=O)O)[C@H]1CC(=O)O,11%,?,19,nt,?,21µM*!
Cc1cccc(CN2C(=O)CN=C(c3ccccc3)c3cc(Cl)ccc32)c1,nt,?,nt,nt,nt,16µM*
Cc1ccccc1C(=O)Oc1cccc(Nc2ncnc3ccccc23)c1,?,16µM*,-9,nt,-19%,13µM*
NNC(N)=O,10%,-1%,19,19%,?,2%
SMILES,HT1080 IDH1KD tx,TDP1 cell CPT,IL1B secr inh,ELG1 DNA repair,HT1080NT lethal,TDP1 cell noCPT
Cc1cccn2c(=O)c3c(nc12)N1CCc2ccccc2C1C1(C3)C(=O)NC(=O)N(C)C1=O (configuration not stated),-1%,-2%,28,13µM*,-4%[9.24 µM],-4%
CCCC(=O)O[C@]1(C(=O)COC(=O)CC)[C@@H](C)C[C@H]2[C@@H]3CCC4=CC(=O)C=C[C@]4(C)[C@@]3(F)[C@@H](O)C[C@@]21C,nt,?,nt,nt,nt,24µM*
C=CC(C)C(C(=O)c1ccccc1)N(C)C (configuration not stated),0%,-11%,-10,-7%,-7%,-22%
C=CCN1C(=O)NC(=O)/C(=C/c2ccc(OC)c(COc3ccc(NC(C)=O)cc3)c2)C1=O,?,2.6µM*,13,15%,?,3.7µM*
Cc1nn2c(=O)cc(COC(=O)c3ccccc3NC(=O)c3cccs3)nc2s1,nt,9.2µM*,nt,nt,nt,10µM*
CC1CCC/C=C/C2CC(O)CC2C(O)/C=C/C(=O)O1 (configuration not stated),?,0.29µM*,-56*,0.65µM*,?,0.37µM*
CC1CCCCN1Cc1c[nH]c2ccccc12 (configuration not stated),-5%,4.1µM*,-10,6%,-3%,7.3µM*
N/C(Cc1ccc(Cl)cc1)=N\OC(=O)c1cccc2ccccc12,?,?,?,?,?,29µM*
CCOP(=S)(OCC)N1CC1,-1%,15%,-4,nt,-2%,15%
CCCOc1ccc(CSc2nc3ccccc3[nH]2)cc1,11µM*,8.2µM*,-56*,?,?,8.2µM*
Cc1nnc2n1-c1sc(CCC(=O)N3CCOCC3)cc1C(c1ccccc1Cl)=NC2,nt,-12%,nt,nt,nt,-18%
CC(C)CN1CCCC2(CCN(C(=O)c3ccncc3)CC2)C1,nt,2%,nt,nt,nt,1%
O=C(c1c[nH]c(C(=O)C(Cl)(Cl)Cl)c1)c1ccccc1Cl,16%,?,-17,nt,19%,?
COc1cccc(CSc2nc(-c3ccccc3OC)nc3c2Cc2c(CO)cnc(C)c2O3)c1,nt,5.8µM*,nt,nt,nt,3.7µM*
COc1ccc(NC(=O)CCCn2c(=O)oc3ccccc32)cc1Cl,19%,-3%,?,?,14%,10%
